In the library only some 18% were active in any assay of this set; here they are far more common.
CtBP-E1A blk: inhibitors of CtBP/E1A interaction; AlphaScreen GST-E1A/His-CtBP binding, 1536-well; hits give low values; activity change, % (no concentration beside the values); 340,000 compounds, 0.49% hits; AID 651724; in the data active means activity change below about -65%; inconclusive means mostly about -30% to -63%
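In 5 uL wells, 23 nL compound meets equimolar GST-E1A and His-CtBP (5X stock 125 nM each) for 2 h, 37 °C. Beads (5X, 50 ug/mL) then 1 h, 37 °C, dark.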
IL-1B inflam inh: inhibitors of inflammasome signaling (IL-1 beta secretion) | THP-1 LPS/ATP IL-1B secretion, AlphaLISA, 16 h; hits give low values | activity change, % at 57.5 µM | 360,000 compounds, 4.7% hits | AID 743279; in the data active means activity change below about -50%; inconclusive means mostly about -30% to -49%
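Secreted IL-1B measured by AlphaLISA bead assay after 16 h compound exposure of THP-1 cells; compounds (final up to 57.5 uM) added 1 h before LPS (250 ng/mL) and ATP (1.25 mM) stimulation; lower signal means less secretion.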
DT40 TDP1 CPT: growth inhibition of DT40 Tdp1-/-;hTDP1 cells with camptothecin (screen for TDP1 inhibitors). chicken DT40 Tdp1-/-;hTDP1 cells + 20 nM CPT, ATP luminescence, 48 h. Potency, µM (top dose mostly 46.2 µM), usual class: inhibitors. 420,000 compounds, 12% hits. AID 686979; further: nearly all actives have a fitted effect of over 55% in size
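Chicken DT40 Tdp1-/- cells complemented with human TDP1, 400 cells/well, exposed to compounds plus 20 nM camptothecin for at least 48 h at 37 C; viability read as ATP content by CellTiter-Glo luminescence.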
TDP1 block: inhibitors of human tyrosyl-DNA phosphodiesterase TDP1. recombinant TDP1, AlphaScreen DNA substrate cleavage. Potency, µM (series often up to 130 µM), usual class: inhibitors. AID 485290. Q9NUW8. 350,000 compounds, 0.28% hits; further: nearly all actives have a fitted effect of over 40% in size
Target sequence (Q9NUW8 whole entry, looked up): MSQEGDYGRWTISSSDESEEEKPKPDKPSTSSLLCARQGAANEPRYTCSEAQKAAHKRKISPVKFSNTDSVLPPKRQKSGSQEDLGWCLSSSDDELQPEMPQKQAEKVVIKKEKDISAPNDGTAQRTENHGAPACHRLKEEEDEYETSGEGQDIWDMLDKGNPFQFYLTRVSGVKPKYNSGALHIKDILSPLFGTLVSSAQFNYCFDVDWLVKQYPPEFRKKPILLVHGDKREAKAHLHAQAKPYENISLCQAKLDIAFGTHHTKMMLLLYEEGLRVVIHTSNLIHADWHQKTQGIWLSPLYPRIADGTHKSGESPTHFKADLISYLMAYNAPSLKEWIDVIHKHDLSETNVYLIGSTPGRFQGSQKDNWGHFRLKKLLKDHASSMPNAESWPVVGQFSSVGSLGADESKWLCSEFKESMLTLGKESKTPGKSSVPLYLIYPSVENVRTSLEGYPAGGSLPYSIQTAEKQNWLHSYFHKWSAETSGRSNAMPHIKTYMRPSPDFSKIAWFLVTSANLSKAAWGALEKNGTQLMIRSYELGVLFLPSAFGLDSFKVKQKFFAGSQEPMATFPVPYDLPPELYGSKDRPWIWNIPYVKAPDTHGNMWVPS
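Tdp1 1 nM final; 15 min RT w/ cpd; substrate 15 nM, 5 min; beads 10 ug/ml, 10 min; AlphaScreen read. Neg ctrl: no enzyme.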
Six1-Eya2 inh: inhibitors of human Six1/Eya2 interaction | activity change, % (test concentration not listed) | 360,000 compounds, 0.56% hits | AlphaScreen GST-Six1/His-Eya2 binding, biochemical; hits give low values; in the data active means activity change below about -65%; inconclusive means mostly about -30% to -63%
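Homogeneous AlphaScreen proximity assay pairing GST-Six1 with His-tagged Eya2 (added as 5X mix: 250 nM and 500 nM) in 50 mM Tris pH 8.0, 300 mM NaCl, 1 mM TCEP. Glutathione donor and nickel acceptor beads; 1 h, 37 °C, dark.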
TDP1 cell noCPT: qHTS for Inhibitors of human tyrosyl-DNA phosphodiesterase 1 (TDP1): qHTS in cells in absence of CPT. DT40 Tdp1-/- hTDP1 cells, no CPT, ATP luminescence, 48 h. Potency, µM (top dose mostly 46.2 µM), usual class: inhibitors. 420,000 compounds, 15% hits. AID 686978, 2013; further: nearly all actives have a fitted effect of over 55% in size
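Camptothecin absent (DMSO only). Human TDP1-complemented DT40 knockout cells, 400 cells/well, 37 °C for minimum 48 hr; ATP measured via CellTiter-Glo, 30 min dark incubation, luminescence.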
Each line names hits and unclear results; the compound was inactive in the other large screens. Unless noted, the call rests on the fitted dose curve; in most records, active means well fitted curve in the direction sought with a large enough effect; inconclusive means small, poorly fitted or top-dose-only effect, or another doubt; inactive means no such curve, though single readings can be large; an effect the other way counts as inactive or inconclusive.

CC(C)CNS(=O)(=O)c1ccc(CCC(=O)NC2CCCCC2)cc1	none (no result: TDP1 block)
Cn1nc(C(C)(C)C)cc1C(=O)N1CCCCC1c1cc(C(=O)Nc2cccc(C#N)c2)no1 (stereo not drawn)	DT40 TDP1 CPT 20.6µM, TDP1 cell noCPT 16.4µM (no result: TDP1 block)
COc1cc(-c2noc(CCC(=O)NC3CCCC3)n2)cc(OC)c1OC	DT40 TDP1 CPT inconclusive
COc1cc(/C=N/NS(=O)(=O)c2ccccc2)ccc1OS(=O)(=O)c1ccc(C)cc1	none
N#Cc1ccc(-c2ccc3c(c2)OCO3)nc1SCC(=O)OCc1ccccc1	none
CCOc1ccc2nc(SCC(=O)NCc3ccco3)sc2c1	DT40 TDP1 CPT inconclusive, TDP1 cell noCPT 23µM
CC1Cc2nc(SCC(=O)N3CCCc4ccccc43)n(C)c(=O)c2S1 (stereo not drawn)	DT40 TDP1 CPT inconclusive, TDP1 cell noCPT 13µM
Cc1cccc(CCN2C(N(C)C)=NC[C@@H]2CC(C)C)c1	DT40 TDP1 CPT inconclusive, TDP1 cell noCPT inconclusive
O=C(Nc1cccc(Cl)c1)c1csc([C@H]2C[C@H](O)[C@@H](CO)O2)n1	DT40 TDP1 CPT 18.4µM, TDP1 cell noCPT inconclusive (no result: TDP1 block)
Cc1cc2sc3ccc(C#CC4(O)CCCCC4)cc3c(=O)c2cc1C	TDP1 cell noCPT inconclusive (no result: TDP1 block)
Cc1ccc(NC(=S)N2CCN(S(=O)(=O)c3ccc(C)cc3)CC2)cc1	none
COC(=O)c1cc(=O)n(Cc2cccs2)c(=Nc2ccc(F)cc2)s1	DT40 TDP1 CPT inconclusive, TDP1 cell noCPT 21µM (no result: TDP1 block)
Cc1ccc(-c2c3c(=O)n(C)c(=O)n(C)c3c3c(-c4cccc(C)c4)nc4ccccc4n23)cc1	DT40 TDP1 CPT inconclusive, TDP1 cell noCPT inconclusive (no result: CtBP-E1A blk, IL-1B inflam inh, Six1-Eya2 inh)
Cc1ccc(-c2cn3cccnc3n2)cc1NC(=O)c1ccc(Br)o1	IL-1B inflam inh inconclusive
CCC(C)[C@H]1CNC(=O)C(=O)N1CCc1cccc(F)c1 (stereo partly drawn)	none (no result: TDP1 block)
O=C(CN(Cc1ccccc1)S(=O)(=O)c1ccc2c(c1)OCCO2)N/N=C/c1ccc(F)cc1	IL-1B inflam inh -56
C=C(C)COc1ccc(-c2ncncc2-c2ccccc2OC)c(O)c1	DT40 TDP1 CPT inconclusive, TDP1 cell noCPT inconclusive (no result: TDP1 block)
COc1ccc(N2CCN(C(=O)CSc3nnc(-c4ccc5[nH]c(C)c(C)c5c4)o3)CC2)cc1	DT40 TDP1 CPT inconclusive
COc1ccc(CN(C)C(=O)c2oc3ccccc3c2CSC)cc1F	DT40 TDP1 CPT 23µM, TDP1 cell noCPT 21µM
CCOc1ccc(S(=O)(=O)n2ccc(C)n2)c2ccccc12	IL-1B inflam inh -53, DT40 TDP1 CPT inconclusive, TDP1 cell noCPT inconclusive
COc1ccc(/C=C2/SC(=O)N(CCNC(=O)C3CC(=O)N(Cc4ccccc4)C3)C2=O)cc1 (stereo not drawn)	DT40 TDP1 CPT inconclusive, TDP1 cell noCPT inconclusive (no result: TDP1 block)
CC(C)C1C(=O)Nc2ccc(S(=O)(=O)NCCc3ccc(Cl)cc3)cc21 (stereo not drawn)	DT40 TDP1 CPT inconclusive, TDP1 cell noCPT 23.1µM (no result: CtBP-E1A blk, IL-1B inflam inh, Six1-Eya2 inh)
CCC(=O)Nc1cc(C(=O)OCC(=O)c2ccccc2)ccc1C	none
Oc1ccc(C=NNC(=S)Nc2ccc(F)cc2)c(O)c1	CtBP-E1A blk -93, Six1-Eya2 inh -80, TDP1 cell noCPT inconclusive (no result: TDP1 block)
COc1ccccc1CCNC(=O)C(C)n1nc(C)c2c(C)n(-c3ccccc3)nc2c1=O (stereo not drawn)	none
COc1cccc(CCC2C(=O)CCCC2=O)c1	none (no result: TDP1 block)
Cc1[nH]c2ccccc2c1C(=O)CSc1nnc(C2CC2)o1	TDP1 cell noCPT inconclusive (no result: CtBP-E1A blk)
C=CCn1c(COc2ccc(CC)cc2)nnc1SCC(=O)N(C)C1CCS(=O)(=O)C1 (stereo not drawn)	none
CC1(C)Cc2c(C#N)c(N3CCOCC3)nc(-c3ccccc3)c2CO1	TDP1 cell noCPT inconclusive
